The whole screen tested about 5,500 compounds, of which about 2,000 (36%) were called active. Inconclusive results (about 18%) are left out. No stated cut-off is given here; in the data, active means normalized growth mostly below about 0.91 (no sharp cut-off); inconclusive means no clear call, values can overlap the other calls; inactive means mostly above about 0.92. This is one part of the list.
Assay: chemical genetic growth profiling, strain panel (AID 1159580);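 further: tested at 20 µM; growth read once vehicle control cultures reached saturation at 30 °C; 1 = growth at the plate median or of vehicle wells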
Conditions: growth OD

Measured: normalized growth

Cc1cc2c3c(c1)c(O)cc(=O)n3CCC2
active: S. cerevisiae deletion strains, locus YHR030C, strain SLT2, stronger effect = lower value 0.518 | S. cerevisiae deletion strains, locus YLR039C, strain RIC1, stronger effect = lower value 0.544 | S. cerevisiae deletion strains, locus YLR262C, strain YPT6, stronger effect = lower value 0.549
inactive: S. cerevisiae deletion strains, locus YAL013W, strain DEP1, stronger effect = lower value 0.967 | S. cerevisiae deletion strains, locus YBR229C, strain ROT2, stronger effect = lower value 0.989 | S. cerevisiae deletion strains, locus YDL101C, strain DUN1, stronger effect = lower value 0.981 | S. cerevisiae deletion strains, locus YDL134C, strain PPH21, stronger effect = lower value 0.968 | S. cerevisiae deletion strains, locus YDR150W, strain NUM1, stronger effect = lower value 1 | S. cerevisiae deletion strains, locus YEL061C, strain CIN8, stronger effect = lower value 1.01 | S. cerevisiae deletion strains, locus YGR078C, strain PAC10, stronger effect = lower value 0.991 | S. cerevisiae deletion strains, locus YGR229C, strain SMI1, stronger effect = lower value 0.974 | S. cerevisiae deletion strains, locus YHR087W, strain rtc3, stronger effect = lower value 0.991 | S. cerevisiae deletion strains, locus YJL187C, strain SWE1, stronger effect = lower value 0.984 | S. cerevisiae deletion strains, locus YJR043C, strain POL32, stronger effect = lower value 0.984 | S. cerevisiae deletion strains, locus YJR075W, strain HOC1, stronger effect = lower value 1 | S. cerevisiae deletion strains, locus YKL190W, strain CNB1, stronger effect = lower value 0.988 | S. cerevisiae deletion strains, locus YLR058C, strain SHM2 (second series), stronger effect = lower value 0.995 | S. cerevisiae deletion strains, locus YLR085C, strain ARP6, stronger effect = lower value 0.968 | S. cerevisiae deletion strains, locus YML094W, strain GIM5, stronger effect = lower value 1.02 | S. cerevisiae deletion strains, locus YMR219W, strain ESC1, stronger effect = lower value 0.969 | S. cerevisiae deletion strains, locus YMR263W, strain SAP30, stronger effect = lower value 0.968 | S. cerevisiae deletion strains, locus YNL128W, strain TEP1, stronger effect = lower value 0.989 | S. cerevisiae deletion strains, locus YNL153C, strain GIM3, stronger effect = lower value 0.971 | S. cerevisiae deletion strains, locus YNL298W, strain CLA4 (second series), stronger effect = lower value 1.01 | S. cerevisiae deletion strains, locus YNL322C, strain KRE1, stronger effect = lower value 0.993 | S. cerevisiae deletion strains, locus YNR030W, strain Alg12, stronger effect = lower value 0.989 | S. cerevisiae deletion strains, locus YOL006C, strain TOP1, stronger effect = lower value 1.03 | S. cerevisiae deletion strains, locus YPL055C, strain LGE1, stronger effect = lower value 0.88 | S. cerevisiae deletion strains, locus YPL241C, strain CIN2, stronger effect = lower value 0.96 | S. cerevisiae deletion strains, locus YPR135W, strain CTF4, stronger effect = lower value 0.918 | S. cerevisiae strains, strain wild type, stronger effect = lower value 0.967

Reference: PubChem BioAssay AID1159580 (chemical genetic matrix, 2015)
